Source: PubChem (National Center for Advancing Translational Sciences (NCATS))
BAZ2B block: BAZ2B (human) inhibition; Potency, µM (highest dose often 114 µM), inactives show at the top dose activity change, negative = inhibition, most hits filed as inhibitors; AlphaScreen BAZ2B-H3K14Ac peptide displacement; AID 504333; Q9UIF8; 360,000 compounds, 4.4% hits; note: % is set by controls: 0 for no effect and ±100 for the full control effect; nearly all actives have a fitted effect of over 60% in size
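Compounds, titrated to a top concentration of 110 uM, were incubated 30 min at room temperature with preformed BAZ2B/acetyl-K14 H3 peptide complex (50 nM each). Proximity signal was measured by AlphaScreen after 20 min with beads.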
JMJD2A Tudor inh: blocks the human JMJD2A Tudor domain; AID 504339; AlphaScreen JMJD2A-Tudor / H3K4me3 peptide binding; 390,000 compounds, 4.4% hits; O75164; Potency, µM (highest dose often 114 µM), inactives show at the highest dose activity change, negative = inhibition, most hits filed as inhibitors; note: % is set by controls: 0 for no effect and ±100 for the full control effect; nearly all actives have a fitted effect of over 50% in size
VDR inh: vitamin D3 receptor (human) inhibition; 400,000 compounds, 0.93% hits; Potency, µM, without a hit: max response, negative = inhibition, actives largely listed as inhibitors; AID 504847; VDR-SRC2-3 peptide fluorescence polarization, 2 h; P11473; note: % is set by controls: 0 for no effect and ±100 for the full control effect
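Reagent solutions, kept cold and dark, are dispensed first; compounds are then pinned in at 23 nl, plates briefly spun, and incubated 2 h at ambient temperature. Inhibition of VDR–SRC2-3 peptide binding is read by fluorescence polarization.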
HP1b binding inh: inhibitors of HP1-beta chromodomain binding to methylated histone tails; P83916; Potency, µM (doses to about 114 µM), for the others: at the top dose activity change, negative = inhibition, hits mostly inhibitors; 390,000 compounds, 0.56% hits; AID 540317; AlphaScreen HP1-beta / biotin-H3K9me3 peptide binding; note: nearly all actives have a fitted effect of over 70% in size
Target sequence (P83916 whole entry, looked up): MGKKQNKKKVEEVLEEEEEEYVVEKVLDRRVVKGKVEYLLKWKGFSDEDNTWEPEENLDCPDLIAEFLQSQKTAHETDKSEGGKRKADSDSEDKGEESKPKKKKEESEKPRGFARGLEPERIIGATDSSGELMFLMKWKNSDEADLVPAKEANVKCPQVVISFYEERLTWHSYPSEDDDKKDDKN
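HP1-beta protein (50 nM final) preincubated 30 min at room temperature with biotinylated H3(1-18)K9me3 peptide (50 nM) in PBS pH 7.4, 0.01% Tween-20, then compound added for 30 min. AlphaScreen streptavidin donor/nickel chelate acceptor beads (10 ug/mL final), 30 min dark, luminescence read.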
L3MBTL1 inh: blocks human L3MBTL1; Q9Y468; Potency, µM (highest dose often 57.1 µM), inactives show at the top dose activity, negative = inhibition, most hits filed as inhibitors; AID 485360; AlphaScreen L3MBTL1–H3K9me1 peptide binding; 230,000 compounds, 0.66% hits; note: % is set by controls: 0 for no effect and ±100 for the full control effect; nearly all actives have a fitted effect of over 60% in size
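L3MBTL1 50 nM + b-AHA-H3(1-15)K9me1 75 nM, 30 min RT; compound added, 30 min RT; streptavidin donor/Ni-chelate acceptor beads 10 ug/mL each final, 30 min RT dark; AlphaScreen read.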
PLK1 PBD inh: inhibitors of human PLK1 polo-box domain binding. AID 720504. Potency, µM, inactives show max response, negative = inhibition, hits mostly inhibitors. 360,000 compounds, 2.8% hits. Plk1 PBD binding of FITC phosphopeptide, fluorescence polarization. P53350; note: series mostly up to about 57 µM; % is set by controls: 0 for no effect and ±100 for the full control effect; nearly all actives have a fitted effect of over 65% in size
The depositor's hits bear a star; ? = inconclusive; . = no result shown; ! = not confirmed by another sample; [ ] = another dose, or the depositor's remark. Hits are enriched below; roughly 6.9% of the tested compounds scored in any of these assays. Calls come from the whole dose curve; as a rule, active = well fitted curve in the direction sought with a large enough effect; inconclusive = small, poorly fitted or top-dose-only effect, or another doubt; inactive = no such curve, though single readings can be large; an effect the other way counts as inactive or inconclusive. Potency is the fitted concentration of half-maximal effect.

SMILES	BAZ2B block	JMJD2A Tudor inh	VDR inh	HP1b binding inh	L3MBTL1 inh	PLK1 PBD inh
COc1ccccc1Cc1c(-c2ccc(C#N)cc2)nc2ccc(C)cn12	.	.	.	.	.	9%
CSc1ccc(CCNC(=O)CCc2c(C)nc3c(c(C)nn3-c3ccccc3)c2C)cc1	1%	-11%	18%	31%	.	.
CCOc1nc(Nc2ccc(F)cc2)nc(N2CCN(c3ccc(OC)cc3)CC2)n1	-35%	-24%	-12%	-6%	.	-7%
Cc1cc(OCC(O)CN2CCN(c3cccc(Cl)c3)CC2)ccc1Cl (stereo unspecified)	-13%	79µM*	-8%	6%	.	.
C=CCOc1ccc(CN(C)CC(O)COc2cccc3ccccc23)cc1 (stereo unspecified)	50µM*	0.71µM*	39%	35µM*	.	-9%
Cc1ccc(CO)cc1Nc1ncnc2onc(-c3ccc(F)cc3)c12	-3%	-12%	3%	20%	.	.
CC[n+]1c(/C=C(\C)OC)sc2ccccc21	56µM*	?	13%	41%	-6%	7%
Cn1c(=O)c2[nH]c(N=NNc3ccccc3F)nc2n(C)c1=O	20µM*	7.9µM*	79µM*	20µM*	5%	-16%
C#CCOCCOCCOCCNc1nc(N2CCN(C(=O)C(Cc3cc4ccccc4[nH]3)n3cc(C(N)Cc4ccc(O)cc4)nn3)CC2)nc(N2CCN(C(=O)C(CCC(=O)O)n3cc(C(N)C(C)CC)nn3)CC2)n1 (stereo unspecified)	32µM*	45µM*	-9%	-6%	25µM*	-12%
O=C(NCC12CC3CC(CC(C3)C1)C2)c1cc2nc(-c3ccc(F)cc3)cc(C(F)(F)F)n2n1	-1%	-14%	9%	32%	.	.
CCOC(=O)c1sc(NCc2ccco2)c(-c2nc3ccccc3s2)c1N	-33%	?	0%	12%	-13%	-11%
CCOc1cc(C2C(C(=O)Nc3ccccc3)=C(C)Nc3ncnn32)cc(Br)c1O (stereo unspecified)	79µM*	?	-2%	12%[57 µM]	.	.
Cc1cccc(-n2c(O)c(C=Nc3ccccc3-c3n[nH]c(=S)[nH]c3=O)c3ccccc3c2=O)n1	-34%	?	-21%	9%	-9%	27µM*
Cn1ccnc1C(=O)C1CCCN(Cc2cn[nH]c2-c2ccc(-c3ccccc3)cc2)C1 (stereo unspecified)	-37%	?	3%	?	-8%	4%
Cc1ccc(OCCn2c(C)nc3ccccc32)cc1	-8%	-12%	15%	22%	-1%	1%
CNC(=O)NC(=S)NC(=O)c1ccc(OC)cc1	-35%	16µM*	23%	14%	4%	1%
N#Cc1nc(Nc2cccc(F)c2)nc(NC2CCCC2)n1	.	1%	.	.	.	.
COc1ccc2nc3cc(Cl)ccc3c(Nc3cc(CN4CCCC4)c(O)c(CN4CCCC4)c3)c2n1	40µM*	.	.	.	.	.
Cc1ccc(S(=O)(=O)/N=C(/Sc2ccccc2C(=O)O)c2ccccc2)cc1	-22%	-22%	3%	22µM*!	.	19µM*
O=C(O)c1[nH]c2ccccc2c1C(c1c(F)cccc1Cl)c1c(C(=O)O)[nH]c2ccccc12	5%	-15%	?	20%	5%	?
Cc1ccccc1OCc1nc(C#N)c(N2CCCC2)o1	45µM*	0%	-7%	20%	?	5%
O=C(CCC1COc2ccccc2O1)Nc1ccccn1 (stereo unspecified)	8%	0%	-2%	36%	-1%[11.4 µM]	-12%
COc1ccc(CC(=O)NNC(=O)CCC(=O)Nc2cc(C)ccc2C)cc1	0%	?	89µM*	-9%	10%	?
COc1ccc(/C=C/C(=O)N(CC(C)C)CC(C)C)cc1Br	4%	5%	-10%	45%	7%	-5%
